Results as given in PMC4336329 (PLoS ONE, 2015).
Among all 310,000 compounds or so, about 14,000 (4.5%) showed an effect of 50% or more. The effect is printed as a negative number. This excerpt belongs to a sample that is enriched for strong results.

molecular target: human ether-à-go-go-related gene (hERG) potassium channel (human, UniProt Q12809); test: primary screen, population patch clamp on CHO cells stably expressing hERG; higher = less effect of the substance
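Further: peak tail current of the secondary pulse compared with the same well before compound.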

Chain of human ether-à-go-go-related gene (hERG) potassium channel (Q12809 whole entry, looked up): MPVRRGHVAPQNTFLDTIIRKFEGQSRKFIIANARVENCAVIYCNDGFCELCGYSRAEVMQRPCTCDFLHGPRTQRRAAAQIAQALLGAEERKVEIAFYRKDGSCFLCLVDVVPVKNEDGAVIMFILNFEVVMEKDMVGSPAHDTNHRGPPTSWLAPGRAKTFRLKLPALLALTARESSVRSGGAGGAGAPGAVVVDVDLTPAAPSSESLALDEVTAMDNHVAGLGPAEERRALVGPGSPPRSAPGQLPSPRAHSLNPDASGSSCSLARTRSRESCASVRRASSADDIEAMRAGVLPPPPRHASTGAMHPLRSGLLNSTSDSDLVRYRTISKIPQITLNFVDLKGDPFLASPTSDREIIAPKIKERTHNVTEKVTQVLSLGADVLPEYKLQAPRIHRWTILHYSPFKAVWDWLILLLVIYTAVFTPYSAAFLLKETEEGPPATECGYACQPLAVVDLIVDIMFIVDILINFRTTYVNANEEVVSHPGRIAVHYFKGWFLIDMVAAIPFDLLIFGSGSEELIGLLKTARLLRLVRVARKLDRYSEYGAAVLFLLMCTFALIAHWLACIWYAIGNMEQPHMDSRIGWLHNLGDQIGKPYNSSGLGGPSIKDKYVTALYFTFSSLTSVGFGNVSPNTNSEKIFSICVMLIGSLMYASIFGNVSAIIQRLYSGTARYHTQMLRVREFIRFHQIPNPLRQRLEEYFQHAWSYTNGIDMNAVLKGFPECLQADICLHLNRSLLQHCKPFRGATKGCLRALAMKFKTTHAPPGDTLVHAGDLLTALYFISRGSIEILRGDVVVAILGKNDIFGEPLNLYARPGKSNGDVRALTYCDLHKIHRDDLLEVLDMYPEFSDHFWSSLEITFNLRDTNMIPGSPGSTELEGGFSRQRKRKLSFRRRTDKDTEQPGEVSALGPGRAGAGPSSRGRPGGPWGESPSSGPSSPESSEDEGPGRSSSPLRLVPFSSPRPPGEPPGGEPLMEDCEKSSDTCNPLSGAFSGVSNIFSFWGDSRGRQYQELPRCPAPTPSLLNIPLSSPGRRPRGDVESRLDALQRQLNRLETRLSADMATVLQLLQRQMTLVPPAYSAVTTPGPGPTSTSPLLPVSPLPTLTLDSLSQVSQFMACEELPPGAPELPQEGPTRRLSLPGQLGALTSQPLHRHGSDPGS

SMILES | hERG current change (%, negative = inhibition) at 10uM [%]
Cc1c(C)c2ccc(OS(C)(=O)=O)cc2oc1=O | -58.4
CN(CC(=O)Nc1ccccc1C(F)(F)F)C(=O)CCc1nc2sc3c(c2c(=O)[nH]1)CCCC3 | 7.94
N#C/C(=C\c1ccc(F)cc1F)S(=O)(=O)c1ccccn1 | 6.77
Cc1ccc(CCC(=O)Nc2ccc([N+](=O)[O-])cc2)o1 | 0.967
COc1cccc(O)c1CN1CCCC(C(=O)c2ccccc2SC)C1 (stereo not shown) | -44.1
CCn1nc(C)cc1C(=O)N1CCc2c([nH]c3ccccc23)C1c1cc(F)ccc1F (stereo not shown) | -1.16
CCCCc1ccc(S(N)(=O)=O)cc1 | 15.7
Cc1ccc(OCC(=O)Nc2ccc(CN3CCOCC3)cc2)cc1C | -39.3
COc1ccc(CN2CCCC(CO)(Cc3ccc(F)cc3F)C2)cc1 (stereo not shown) | 6.12
Cc1nn(C(C)C(=O)N2CCc3ccccc32)c(C)c1[N+](=O)[O-] (stereo not shown) | 10
COc1ccccc1N1CCN(C(=O)c2cn(Cc3ccccc3)nc2-c2cccnc2)CC1 | -8.12
COc1ccc(-n2nc(C(=O)NCc3ccco3)c3c4ccccc4n(C)c3c2=O)cc1 | 18.1
O=S(=O)(NCC(c1cccnc1)N1CCN(c2ccc(F)cc2)CC1)c1ccc(F)cc1 (stereo not shown) | -69
CCc1cc(C(=O)N/N=C/c2ccc(OC)cc2)c2ccccc2n1 | -4.27
O=C(NCCCCNC(=O)c1ccc(F)cc1)c1ccc(F)cc1 | 13.3
CCn1c(SCC(=O)N2CCN(c3ccc(Cl)cc3)CC2)nc2ccccc2c1=O | 8.79
CCOc1ccc(NC(=O)C2CCCN(C(=O)Nc3ccccc3)C2)cc1 (stereo not shown) | 2.35
CN(C)CCN(C)Cc1ccccc1Sc1cccc2ccccc12.Cl | -65.3
COc1ccc(CN2CCC(CO)(CCOc3ccccc3)CC2)c(OC)c1C | -83.5
Cc1c(C(=O)N2CCC(Cc3ccccc3)CC2)cccc1[N+](=O)[O-] | -34.3
CC(C(=O)NC1CCCC1)N1CCN(Cc2ccccc2)CC1 (stereo not shown) | 28.6
CCCC(=O)Nc1sc(C)c(C)c1C#N | 2.9
COC(=O)c1ccc(-n2nnnc2SC)cc1 | 3.46
COc1ccccc1NC(=O)CSc1ccc2nnc(-c3cccnc3)n2n1 | -57
O=C(O)CN1C(=O)C2C3C=CC(C2C1=O)C1C(=O)N(CC(=O)O)C(=O)C31 (stereo not shown) | 21.8
O=C(Cc1ccc(Cl)cc1)Nc1cc(S(=O)(=O)N2CCOCC2)ccc1N1CCCC1 | -37.3
C=CCN1C(=O)/C(=C\c2ccc(Oc3nc(N4CCOCC4)nc(N4CCOCC4)n3)c(OC)c2)SC1=S | 15.9
CCOc1ccc(OCCCC(=O)N(CC)CC(=O)Nc2c(F)cccc2F)cc1 | -5.99

SMILES | hERG current change (%, negative = inhibition) at 10uM [%]
Br.CC(=O)c1ccc(N2Cc3ccccc3C3(CCOCC3)C2=N)cc1 | -57.5
CCNC(=S)N/N=C(\C)c1ccc2c(c1)OCCO2 | 13.4
Nc1nc(NCCCN2CCOCC2)nc(Nc2ccc(Cl)cc2)c1[N+](=O)[O-] | 7.65
CCOc1ccc(OCCCC(=O)NCCc2ccc(OC)cc2)cc1 | 25.8
Cc1nnc(SCC(N)=O)n1CC1CCCO1 (stereo not shown) | 3.55
O=C(COC(=O)CNC(=O)c1sc2ccccc2c1Cl)Nc1c(Cl)cc(Cl)cc1Cl | 15.6
Cc1ccc(NC(=O)c2nc[nH]c2C(=O)N2CCN(c3ccccc3)CC2)cc1 | 8.53
CCN(Cc1ccccc1)C(=O)CCS(=O)(=O)c1cc2c(cc1Cl)NC(=O)CO2 | -50.7
O=C(NCCOc1ccccc1)c1cc([N+](=O)[O-])ccc1N1CCOCC1 | -62.1
Cn1c(SCC(=O)O)nc2sc3c(c2c1=O)CCC3 | 30.3
N/C(Cc1ccc(Cl)cc1)=N\OC(=O)Cc1ccc([N+](=O)[O-])cc1 | -4.32
CCCCOC(=O)Cn1c(=O)n(CC(=O)OCCCC)c2ccccc21 | -33.9
CC(NC(=O)C1=CC=CN2CCS(=O)(=O)N=C12)c1ccc(Cl)cc1Cl (stereo not shown) | -57.9
Cc1ccc(CNC(=O)CCCNS(=O)(=O)c2cccc3nonc23)cc1 | -11.4
COCCCN1CN=C(NS(=O)(=O)c2ccc(C)cc2)NC1 | 13.3
CC(C)NC(=O)c1ccc(S(=O)(=O)N(C)C)cc1 | 0.0301
CC1(C)CC(=O)C2=C(C1)OC1=C(C(=O)CC(C)(C)C1)C2c1ccc(O)c([N+](=O)[O-])c1 | 14
CCc1cc(Cl)c(OC)c(C(=O)NC[C@@H]2CCCN2CC)c1O.Cl | -59.2
O=C(c1ccc(-n2cncn2)c([N+](=O)[O-])c1)N1CCN(S(=O)(=O)c2cccc(F)c2)CC1 | -71.9
CC1(C)N=C(/C=N/O)CN1O | 11.7
O=C(CN1CCN(S(=O)(=O)c2ccc(Br)cc2)CC1)N/N=C/c1ccc(Cl)c([N+](=O)[O-])c1 | -17.9
CCCCN1C(=O)/C(=C/c2ccc(N3CCCCCC3)cc2)C(=O)NC1=S | -22.9
CCn1nnc(NC(=O)Cc2ccc(Cl)cc2)n1 | 3.52
CSCCC(NC(=O)c1ccccc1Br)C(=O)N1CCN(C(C)=O)CC1 (stereo not shown) | 8.22
O=C(COc1ccc(F)c(Cl)c1)N1CCN(c2ccccn2)CC1 | -55.3
CC(=O)Nc1ccc(/C(C)=N/NC(=O)CN(c2ccccc2Br)S(C)(=O)=O)cc1 | -4.13
CC(=O)Nc1ccc(CN2CCN(CCC(C)C)C(CCO)C2)cc1 (stereo not shown) | 19.7
